Data as given in PubChem BioAssay AID1259418 (Broad Institute, 2018).
The campaign covered roughly 3,400 compounds. About 840 (25%) were called active. Roughly 11% stayed inconclusive and do not appear here. Not all results are given here. Entries with a potency or affinity are not part of this list. Unmarked numbers belong to inactive results.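 Rule for the calls: active = fitted half-maximal concentration of signal decrease at or below twice the sample's top tested concentration; inconclusive = flat curve between -70 and -30 percent, or poor fit; inactive = flat within 30 percent, signal rise, or potency above limit.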

Test: inhibitors of Toxoplasma growth in IFN-γ-primed HeLa – cell-based, ME49Luc, luciferase, 72 h, dose response (AID 1259418)
Conditions: T. gondii ME49Luc in IFN-y HeLa, hits give low values, -100% = high-dose IFN-γ control wells; at 19.5 µM unless noted

In order of rising max activity:
1. COc1cc(OC)cc(C(=O)Nc2ccc(-c3nc(-c4ccccc4)co3)cc2)c1  -34% [at 1.35 µM]
2. Cc1oc(-c2ccccc2)nc1Cn1nnc(-c2nc(-c3ccc(F)c(Cl)c3)no2)c1C  -12.6% [at 1.35 µM]
3. CCOc1ccc(-c2nc(CN3CCN(C(=O)Nc4ccc(CC)cc4)CC3)c(C)o2)cc1  8.87% [at 1.35 µM]
4. COc1ccccc1CNC(=O)CC1N=C2c3ccccc3N=C(SCc3ccccc3F)N2C1=O (centres undefined)  21.2% [at 1.35 µM]

In order of rising max activity:
1. Cc1nc(-c2cc(S(=O)(=O)N3CCCCC3C)c(C)s2)sc1C (centres undefined)  -14.7% [at 5 µM]
2. Cc1ccc(C)c(CSc2ccc(-c3sc(-c4ccc(F)cc4)nc3C)nn2)c1  -9.1% [at 5 µM]
3. CCS(=O)(=O)N1CSC[C@@H]1C(=O)NCCc1csc(-c2ccccc2)n1  7.03% [at 5 µM]
4. CCOc1ccc(NC(=O)N2CCN(Cc3nc(-c4ccc(OCC)cc4)oc3C)CC2)cc1  8.47% [at 5 µM]
5. O=C(COc1ccccc1)N1CCC2(CC1)Nc1cc(F)ccc1-n1cccc12  10.6% [at 5 µM]
6. CSc1cccc(NC(=O)COc2nc(C)nc3ccccc23)c1  16.7% [at 5 µM]
7. COc1ccc(OC)c(NC(=O)N2CCN(Cc3nc(-c4cccc(Cl)c4)oc3C)CC2)c1  24.8% [at 5 µM]
8. Cc1ccc(S(=O)(=O)N2CC[C@@H]3[C@H](CO)Nc4ccc(-c5cccc(C(=O)N(C)C)c5)cc4[C@@H]32)cc1  26.4% [at 5 µM]
9. COc1ccccc1-c1ccc2c(c1)[C@@H]1[C@@H](CCN1S(=O)(=O)c1ccc(C)cc1)[C@H](CO)N2  39.6% [at 5 µM]

In order of rising max activity:
1. Cc1ccccc1S(=O)(=O)N1CSC[C@@H]1C(=O)NCCc1csc(-c2ccccc2)n1  -13% [at 0.16 µM]
2. COc1ccc(-c2nc(N3CCN(c4ccc(C)cc4C)CC3)c3ccccc3n2)cc1  -12.6% [at 0.16 µM]
3. Cc1oc(-c2cccc(Cl)c2)nc1Cn1nnc(-c2nc(-c3ccc(F)cc3)no2)c1C  -12.5% [at 0.16 µM]
4. COc1cccc(-c2nc3c(s2)CN(S(=O)(=O)c2ccc(Cl)cc2)CC3)c1  -9.55% [at 0.16 µM]
5. Cc1cc(C)c2c(=O)n(Cc3nc(-c4cccc(Cl)c4)oc3C)c(=O)n(-c3ccccc3)c2n1  -9.3% [at 0.16 µM]
6. CCOc1ccc(-c2nc(CN3CCN(C(=O)Nc4cc(C)cc(C)c4)CC3)c(C)o2)cc1  -7.26% [at 0.16 µM]
7. Cc1nc(-c2ccc(F)cc2)sc1-c1ccc(SCc2cccc(C(F)(F)F)c2)nn1  -7.18% [at 0.16 µM]
8. CCOc1ccc(-c2nc(CN3CCN(C(=O)Nc4ccccc4C(=O)OC)CC3)c(C)o2)cc1  6.24% [at 0.16 µM]
9. COC(=O)c1cc(Cl)ccc1NC(=O)COc1nc(C)nc2ccccc12  15.7% [at 0.16 µM]
10. COc1ccc(CC(=O)Nc2ccc(-c3nc(-c4cc(C)ccc4C)co3)cc2)cc1  17.8% [at 0.16 µM]

In order of rising max activity:
1. O=C(Nc1ccc(-c2nc(-c3cccc(Br)c3)co2)cc1)Nc1cccc(F)c1  -13.2% [at 2.6 µM]
2. COc1cc(CCC(=O)N2CCC3(CC2)Nc2ccc(C)c(C)c2-n2cccc23)cc(OC)c1OC  -12.8% [at 2.6 µM]
3. CCOc1ccc(-c2nc(CN3CCN(C(=O)Nc4ccccc4CC)CC3)c(C)o2)cc1  11.7% [at 2.6 µM]
4. Cc1[nH]c2ccccc2c1C(=O)C(=O)NC1CC(=O)N(c2ccccc2)C1 (centres undefined)  12.7% [at 2.6 µM]
5. O=C(NCCc1csc(-c2ccccc2)n1)[C@H]1CSCN1S(=O)(=O)Cc1ccccc1  17.7% [at 2.6 µM]
6. CCOc1ccc(NC(=O)N2CCN(Cc3nc(-c4ccc(C)cc4)oc3C)CC2)cc1  18.7% [at 2.6 µM]

In order of rising max activity:
1. O=C(c1ccccc1F)N1CCC2(CC1)Nc1ccc(Cl)cc1-n1cccc12  -6.53% [at 0.35 µM]
2. COc1ccc(C)cc1NC(=O)Nc1ccc(-c2nc(-c3cc(C)ccc3C)co2)cc1  9.85% [at 0.35 µM]
3. Clc1ccc(-c2nc(N3CCCc4ccccc43)c3ccccc3n2)cc1  10.7% [at 0.35 µM]
4. Cc1nc(CCNC(=O)[C@H]2CCCN2C(=O)c2ccccc2Cl)cs1  13.6% [at 0.35 µM]
5. CCc1nc(OCC(=O)Nc2ccccc2OC)c2ccccc2n1  14.6% [at 0.35 µM]

In order of rising max activity:
1. CCc1ccc(S(=O)(=O)N2CSC[C@@H]2C(=O)NCCc2csc(-c3ccccc3)n2)cc1  -11.2% [at 0.68 µM]
2. COc1ccc(-c2nc(NCc3ccccc3OC)c3ccccc3n2)cc1  -10.7% [at 0.68 µM]
3. Cc1nc(CCNC(=O)C2CCN(S(=O)(=O)c3cnn(C(F)F)c3C)CC2)cs1  8.74% [at 0.68 µM]
4. O=C(c1ccc(F)cc1)N1CCC2(CC1)Nc1ccc(Cl)cc1-n1cccc12  13.8% [at 0.68 µM]

In order of rising max activity:
1. COc1ccc(-c2nc(NCCc3ccc(SC)cc3)c3ccccc3n2)cc1  -32.9%
2. CCOc1ccc(-c2nc(CN3CCN(C(=O)Nc4ccc(C)cc4)CC3)c(C)o2)cc1  -22.9%
3. O=C(Cc1cccc(F)c1)Nc1ccc2c(c1)CCC(=O)N2  -7.77%
4. Cc1cccc(-c2nc(Cn3nnc(-c4nc(-c5ccc(Cl)c(F)c5)no4)c3C)c(C)o2)c1  6.89%
5. COCCO[C@H]1CCN(Cc2c(C)noc2C)[C@H]1Cc1ccccc1  11.4%
6. O=C(NCCc1csc(-c2ccccc2)n1)[C@H]1CSCN1S(=O)(=O)c1ccccc1  14.6%
7. Cc1ccoc1C(=O)N1CC[C@H]2CO[C@@H](CN3CCN(C)CC3)[C@@H]2C1  14.9%
8. CCOc1ccc(-c2nc(CN3CCN(C(=O)Nc4ccccc4OCC)CC3)c(C)o2)cc1  16%
9. CCOC(=O)CSC1=Nc2ccccc2C2=NC(CC(=O)NCc3ccc(F)cc3)C(=O)N12 (centres undefined)  17.3%
10. O=C(C[C@@H]1CC[C@@H]2[C@H](COC[C@@H](O)CN2C(=O)Nc2cc(Cl)cc(Cl)c2)O1)N1CCOCC1  20.4%
11. Cc1ccc(NC(=O)COc2nc(C)nc3ccccc23)c(Br)c1  23.6%
12. CS(=O)(=O)N1CC(=O)N2[C@H](CO)[C@@H](c3ccc(Br)cc3)[C@H]2C1  27.1%
13. COc1ccc(-n2c(C)cc(CNS(=O)(=O)c3ccc4c(c3)CCC(=O)N4)c2C)cc1  35.1%
14. Cc1ccc(-c2coc(-c3ccc(NC(=O)C(C)C)cc3)n2)cc1  38.3%
15. COc1ccccc1-c1ccc2c(c1)[C@H]1[C@H](CCN1S(=O)(=O)c1ccc(C)cc1)[C@@H](CO)N2  38.9%
16. COc1cc(OC)c(NC(=O)COc2nc(C)nc3ccccc23)cc1Cl  39.9%
17. CN1c2ccc(C3=CCCCC3)cc2[C@@H]2[C@@H](CCN2C(=O)C2CCOCC2)[C@H]1CO  43.9%
18. Cc1ccc(-c2coc(-c3ccc(NC(=O)Cc4cccs4)cc3)n2)c(C)c1  116%

In order of falling max activity:
1. O=C(c1ccc2c(c1)OCO2)N1CC[C@@H]2[C@H]1c1cc(C#Cc3ccccc3)ccc1N[C@@H]2CO  33.7% [at 10 µM]
2. Cc1ccc(S(=O)(=O)N2CC[C@@H]3[C@@H](CO)Nc4ccc(-c5cccc(C(=O)N(C)C)c5)cc4[C@@H]32)cc1  30.1% [at 10 µM]
3. CC(C)C#Cc1ccc([C@H]2[C@@H](CO)N3C(=O)CN(S(=O)(=O)c4ccccc4)C[C@@H]23)cc1  19.2% [at 10 µM]
4. Cc1ccc(C)c(-c2coc(-c3ccc(NC(=O)c4sccc4C)cc3)n2)c1  16.8% [at 10 µM]
5. N#Cc1cccc(-c2ccc3c(c2)[C@H]2[C@H](CCN2C(=O)c2ccccc2F)[C@@H](CO)N3)c1  16.6% [at 10 µM]
6. O=C(NCCc1csc(-c2ccccc2)n1)[C@H]1CSCN1S(=O)(=O)c1ccc(F)cc1  15.5% [at 10 µM]
7. CS(=O)(=O)N1CC(=O)N2[C@H](CO)[C@H](c3ccc(C#CCC4CCCC4)cc3)[C@@H]2C1  13.6% [at 10 µM]
8. CS(=O)(=O)N1CC(=O)N2[C@@H](CO)[C@H](c3ccc(C#Cc4ccc(F)cc4)cc3)[C@@H]2C1  11.8% [at 10 µM]
9. CC(C)C#Cc1ccc([C@H]2[C@@H](CO)N3C(=O)CN(S(=O)(=O)c4ccccc4)C[C@H]23)cc1  -8.27% [at 10 µM]
10. COc1ccc2c(c1)NC1(CCN(C(=O)Cc3cccs3)CC1)c1cccn1-2  -16.4% [at 10 µM]

`CS(=O)(=O)N1CC(=O)N2[C@H](CO)[C@@H](c3ccc(C#CCC4CCCC4)cc3)[C@H]2C1` showed a max activity of 29.5% [at 11 µM].

In order of falling max activity:
1. COc1ccc(NC(=O)N2CC[C@@H]3[C@H]2c2cc(C4=CCCCC4)ccc2N(C)[C@H]3CO)cc1  18.9% [at 0.3 µM]
2. O=S(=O)(c1cccc(F)c1)N1CC[C@@H]2[C@H]1c1cc(C#Cc3ccccc3F)ccc1N[C@@H]2CO  6.78% [at 0.3 µM]
